# Test results from PubChem BioAssay (Tox21).
# Values joined by “and” are separate entries in the source; they are usually repeats but may differ in a detail not shown here. Equal values may be shown once. Active and inactive are the calls of the source. Calls come from the whole dose curve.
# Biological target: Acetylcholinesterase (Homo sapiens) (UniProt P22303)
# Experiment: Acetylcholinesterase (AChE) small molecule antagonists: enzyme-based qHTS assay with human liver microsomes (AID 1347399); note: nearly all actives have a fitted effect of over 60% in size
# Settings: Potency: qHTS inhibition; series mostly up to 115 µM; activity change, negative = inhibition: at the top concentration
# How it was run: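 Recombinant human AChE (50 mU/mL in the enzyme mix) and human liver microsomes (0.25 mg/mL final) were preincubated with compound and NADPH (0.25 mg/mL final) for 30 min at 37 C. Acetylthiocholine/DTNB was then added; thiocholine was read colorimetrically after 10 min at room temperature.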
# % is set by controls: 0 for no effect and ±100 for the full control effect; potency is the fitted concentration of half-maximal effect.
# Acetylcholinesterase (Homo sapiens), sequence (P22303 whole entry, looked up): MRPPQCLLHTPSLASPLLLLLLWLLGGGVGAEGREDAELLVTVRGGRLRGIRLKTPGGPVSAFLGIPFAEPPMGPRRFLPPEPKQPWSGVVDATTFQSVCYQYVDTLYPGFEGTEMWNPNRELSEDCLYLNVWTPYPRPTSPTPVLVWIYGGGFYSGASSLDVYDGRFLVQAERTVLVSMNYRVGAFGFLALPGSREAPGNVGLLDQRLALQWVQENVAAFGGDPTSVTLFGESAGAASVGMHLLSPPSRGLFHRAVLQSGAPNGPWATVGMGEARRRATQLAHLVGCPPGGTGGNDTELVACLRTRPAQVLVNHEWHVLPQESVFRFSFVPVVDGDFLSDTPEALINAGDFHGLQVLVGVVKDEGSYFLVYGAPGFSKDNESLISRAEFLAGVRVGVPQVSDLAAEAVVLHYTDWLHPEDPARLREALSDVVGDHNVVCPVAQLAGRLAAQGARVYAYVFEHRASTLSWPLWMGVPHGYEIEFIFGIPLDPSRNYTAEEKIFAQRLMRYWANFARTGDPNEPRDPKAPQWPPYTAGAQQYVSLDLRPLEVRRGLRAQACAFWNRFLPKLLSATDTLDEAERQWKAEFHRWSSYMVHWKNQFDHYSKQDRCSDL
SMILES,"activity change, negative = inhibition",Potency
O=C(O)c1ccccc1C(=O)Nc1cccc2ccccc12,-8.85% (inactive),
CNC(C)Cc1ccccc1OC (stereo not drawn),-0.168% [at 53 µM] (inactive),
COC(=O)C(C)N(C(=O)Cc1ccccc1)c1c(C)cccc1C (stereo not drawn),0.304% (inactive),
CC(C)=CCOc1c2occc2cc2ccc(=O)oc12,-1.42% [at 53 µM] (inactive),
CCCCNP(N)(N)=S,-1.83% (inactive),
COC(=O)C(Br)CBr (stereo not drawn),0.54% (inactive),
Cc1ccc2ccccc2c1,-0.943% (inactive),
COC(C)(C)CCC[C@H](C)C/C=C/C(C)=C/C(=O)OC(C)C,0.229% (inactive),
CCCC(=O)Cl,-1.01% (inactive),
CCBr,-3.39% (inactive),
NNC(=O)c1cccnc1,-1.48% (inactive),
Cc1cc(=O)[nH]o1,-1.67% (inactive),
N#CCc1ccccc1,-0.682% (inactive),
CC(Cl)Cl,-0.86% (inactive),
CCCN(CCCl)c1c([N+](=O)[O-])cc(C(F)(F)F)cc1[N+](=O)[O-],3.89% (inactive),
CCOP(=O)(OCC)SCCSCC,,17 µM (active) and 35.6 µM (active)
CCCCCCC#N,1.65% (inactive),
CC(C)(C)C(O)C(Oc1ccc(Cl)cc1)n1cncn1 (stereo not drawn),0.879% (inactive),
NC(=O)C(Cl)(Cl)Cl,-1.89% (inactive),
CCOP(O)OCC,0.611% (inactive),
Cc1ccc(N)cc1C,0% (inactive),
O=C(NC(=O)c1c(F)cccc1F)Nc1cc(Cl)c(Oc2ncc(C(F)(F)F)cc2Cl)c(Cl)c1,0.0764% (inactive),
CCCN(CC1CC1)c1c([N+](=O)[O-])cc(C(F)(F)F)cc1[N+](=O)[O-],1.98% (inactive),
O=NN1CCCCCC1,-1.76% (inactive),
C=CCCl,-2.22% (inactive),
IC(I)=C(I)I,0.603% (inactive),
CC1(C)[C@H](C=C(Cl)Cl)[C@@H]1C(=O)O[C@@H](C#N)c1cccc(Oc2ccccc2)c1,1.45% (inactive),
CCOP(=S)(OCC)Oc1nc(Cl)c(Cl)cc1Cl,,56.6 nM (active) and 894 nM (active)
